Assay results as given in the supplement of paper PMC6555819.

Columns and labels:
Assay in all cases: PBM binding z-score (relative to random genomic background probes); higher = stronger binding; sequences stand for … in GC…GCGATTGACAGCGTAGAATGAAGG
[1] = test system: RARb homodimer (NR concentration 270 nM)
Summary of the method: (§1)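 Ligand-free nuclear receptor dimers were bound for 1 h to custom Agilent 4×180K protein-binding microarrays. Detection used antibodies against each partner (one per run). Binding z-scores rest on regression-normalized fluorescence, with random background probes as the reference.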

[2] = test system: RARg:RXRa (NR concentration 270 nM, RXRa partner concentration 90 nM)
Summary of the method: as §1

[3] = test system: RARg homodimer (NR concentration 270 nM)
Summary of the method: as §1

[4] = test system: RXRa DBDmut IVT, anti-RXR (DBD mutation: RXRa K156A/R161A, NR concentration 90 nM)
Summary of the method: as §1

[5] = test system: RXRa homodimer (NR concentration 180 nM)
Summary of the method: as §1

[6] = test system: THRa:RXRa (NR concentration 90 nM, RXRa partner concentration 90 nM)
Summary of the method: as §1

[7] = test system: THRa homodimer (NR concentration 90 nM)
Summary of the method: as §1

[8] = test system: VDR homodimer (NR concentration 270 nM)
Summary of the method: as §1

Sequence	PBM binding z-score [1]	PBM binding z-score [2]	PBM binding z-score [3]	PBM binding z-score [4]	PBM binding z-score [5]	PBM binding z-score [6]	PBM binding z-score [7]	PBM binding z-score [8]
CAAACTAGATCAAGGTCAAAGTCGGTTTGTGCCA	3.72	3.89	3.29	2.46	4.18	3.88	2.96	3.73
ACTCGCAGGACAAAGGTCAGAGCTACGCCAGTGA	4.26	5.2	5.21	0.845	5.45	3.03	0.0955	0.474
AATACAGGGTCACTAGGCCATAGTAGGTACGAAT	3.38	5.37	4.61	2.58	5.6	3.55	1.24	2.98
ACAGACAGGTGATGAACGTAACTCAGGCTATCAT	0.0133	0.303	0.489	0.0589	0.363	0.000937	-0.114	-0.513
TGTCAAAGTTCAAAGGTACCGTAAGTATCCACAC	4	5.69	5.77	4.44	5.81	2.65	-0.264	4.24
CGTCAAAGTTCAACTAAGGTAACGTAGAGCACGC	4.06	6.15	6.74	4.65	5.34	5.11	1.86	3.92
TGTCAAAGTTCAAAGGTAACGTAAGTATCCACAC	3.82	6.28	6.19	4.36	7.27	3.53	0.176	4.04
AAAGACAGGTGATGAAGGTAACTCAGGCTATCAT	0.516	0.231	0.563	-0.304	0.572	1.23	0.466	0.111
TAGCCTCGGTCATGGGCCAGTATACCACGCGAAC	1.72	1.72	2.42	-1.4	0.378	0.05	-0.217	-0.408
AGAATGAGGTTACCAAAGATCGGGGAAACGCTTG	0.666	1.91	1.43	1.5	2.5	2.71	0.699	-0.00618
TCTACAGGGTCAAAGGCCAGAGTACGAATGTCGA	3.2	5.47	5	3.16	6.72	3.48	0.454	2.55
GTACCAAGGTGAATAGGTCGTTGAAGAGTAGGCG	2.13	2.81	1.45	-0.183	1.9	1.91	0.593	0.198
AATACAGGGTCATCGTTGGCCAGAGTACGCACAG	3.58	5.68	5.14	3.53	6.56	3.95	1.53	3.86
CGTCAAAGTTCAAGTAAGGTAACGTAAAGCACGC	4.18	5.63	6.15	4.54	4.68	5.33	1.95	3.69
CCGACTGGCGCAAAGGTTACCATACTCAGTACGA	1.81	1.62	0.821	0.55	2.11	1.35	-0.0334	-0.00484
TCTAGTTTGTCACGGAGGTCACACACGACGGGTA	4.23	4.3	4.16	1.65	4.54	3.6	2.96	3.15
TAGCCTAGGTCATTCAGGGGCCAGTATCGAAAGC	3.55	5.82	4.73	1.96	3.05	3.47	0.885	1.48
CCTACTGGGCCAAGGTCATTGAACAGTCAAAGCA	3.4	3.82	3.72	0.677	3.68	3.5	2.14	2.77
TCTATTAGGTGAAGGGCAACCGACGAGTCCGTTT	1.59	1.07	1.35	1.57	0.977	1.42	0.828	1.67
TCGAGTTGGTCAAAGGTCACACACTCGAAATGCG	4.92	6.93	5.89	2.1	8.01	3.94	1.19	2.78
TGAACGAGGTTAAAGATCAGGGAACGTGGCGTCG	0.576	2.39	1.35	0.835	3.89	2.04	-0.132	0.34
CTCGAAAGGTCGGATGAGGTGAGTATACGGATAA	2.69	3.2	3.26	0.982	2.94	5.16	1.3	0.327
ATATGTAGGTTACATCCGGGTCATTAAGGCTATG	3.03	3.68	2.19	1.31	3.15	3.75	2.8	2.89
TCAGACAGGTGAAGGTAACACAGGTACGCAGTCG	1.34	0.896	1	1.56	1.54	1.36	0.868	0.48
GATACAGGGACAGCTAGAGGCCAGAGTATGGAAA	0.97	0.522	1.01	-0.496	0.185	0.508	0.191	-0.0729
CGAACTAGGTCAAGGTCAAAGTCGGTTTGTGCCA	4.96	5.97	6.77	3.12	5.78	4.11	3.7	4.23
